Laboratory results from PubChem BioAssay (NCATS).
Inconclusive results are not listed. Entries that show only a call come without a potency. Values without a mark were called inactive. The source made the active and inactive calls. The call rests on the fitted dose curve; in most records, active means well fitted curve in the direction sought with a large enough effect; inconclusive means small, poorly fitted or top-dose-only effect, or another doubt; inactive means no such curve, though single readings can be large; an effect the other way counts as inactive or inconclusive.

Legend:
[1] = tested on: CRL-7250; experiment: Cytotoxic Profiling of Annotated Libraries Using Quantitative High-Throughput Screening (AID 1296008); conditions: Five cell lines viability, CellTiter-Glo ATP luminescence, 48-72 h; max response: active compounds read low; further: nearly all actives have a fitted effect of over 60% in size; further: potency means the concentration at half of the fitted maximal effect
In short: (§1)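 Cytotoxicity was measured as CellTiter-Glo ATP luminescence, read after 10 min at room temperature. Compound treatment of the cells lasted 48 or 72 hr at 37 degrees Celsius in a qHTS format.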

[2] = tested on: HEK293; experiment: as above; conditions: Five cell lines viability, CellTiter-Glo ATP luminescence, 48-72 h; max response: active compounds read low
In short: as §1

[3] = tested on: HaCat; experiment: as above; conditions: Five cell lines viability, CellTiter-Glo ATP luminescence, 48-72 h; max response: active compounds read low
In short: as §1

[4] = tested on: KB-3-1; experiment: as above; conditions: Five cell lines viability, CellTiter-Glo ATP luminescence, 48-72 h; max response: active compounds read low
In short: as §1

[5] = tested on: NIH3T3; experiment: as above; conditions: Five cell lines viability, CellTiter-Glo ATP luminescence, 48-72 h; max response: active compounds read low
In short: as §1

[6] = tested on: NIH3T3; experiment: qHTS assay to identify novel small-molecules to repurpose for Merkel cell carcinoma treatment (AID 1296009); conditions: MCC and control cell lines, CellTiter-Glo viability, 72 h; at 44.8 µM (top of the series) unless noted; further: nearly all actives have a fitted effect of over 60% in size
In short: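 Cell viability measured by CellTiter-Glo following 72 hr compound treatment at 37 degree celsius, with NPC and MIPE libraries tested in 8- and 11-point concentration series.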

[7] = tested on: C33A; experiment: Primary qHTS to identify gynecologic anti-cancer compounds using libraries of approved drugs and bioactive compounds (AID 1345084); conditions: Gynecologic cancer cell panel viability, ATPlite luminescence, 48 h; series mostly up to 57.5 µM; further: nearly all actives have a fitted effect of over 55% in size; further: potency means the concentration at half of the fitted maximal effect
In short: (§2)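 Cytotoxicity screen measuring ATP content by luciferase luminescence. Each compound is applied at five concentrations for 48 h at 37 C with 5% CO2.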

[8] = tested on: CASKI; experiment: as above; conditions: Gynecologic cancer cell panel viability, ATPlite luminescence, 48 h; series mostly up to 57.5 µM
In short: as §2

[9] = tested on: Es-2; experiment: as above; conditions: Gynecologic cancer cell panel viability, ATPlite luminescence, 48 h; series mostly up to 57.5 µM
In short: as §2

[10] = tested on: HeLa; experiment: as above; conditions: Gynecologic cancer cell panel viability, ATPlite luminescence, 48 h; series mostly up to 57.5 µM
In short: as §2

[11] = tested on: Hek293T; experiment: as above; conditions: Gynecologic cancer cell panel viability, ATPlite luminescence, 48 h, control line for the selectivity index; series mostly up to 57.5 µM
In short: as §2

[12] = tested on: JEG-3; experiment: as above; conditions: Gynecologic cancer cell panel viability, ATPlite luminescence, 48 h; series mostly up to 57.5 µM
In short: as §2

[13] = tested on: OV90; experiment: as above; conditions: Gynecologic cancer cell panel viability, ATPlite luminescence, 48 h; series mostly up to 57.5 µM
In short: as §2

[14] = tested on: PA-1; experiment: as above; conditions: Gynecologic cancer cell panel viability, ATPlite luminescence, 48 h; series mostly up to 57.5 µM
In short: as §2

[15] = tested on: CAOV3; experiment: as above; conditions: Gynecologic cancer cell panel viability, ATPlite luminescence, 48 h; series mostly up to 57.5 µM
In short: as §2

Row | Structure (SMILES) | max response [1] | max response [2] | max response [3] | max response [4] | outcome [5] | outcome [6] | Potency [7] | outcome [8] | Potency [9] | Potency [10] | Potency [11] | Potency [12] | Potency [13] | Potency [14] | Potency [15] | outcome [1] | outcome [4] | Potency [1]
1 | C/C(=C\C(=O)C(C)C1CCC2C3=C(CCC21C)C1(C)CCC(=O)C(C)(C)C1(O)CC3)C(C)(C)O (stereo not drawn) | 3.05% | -15.6% | 1.49% | -3.74% | inactive | inactive [at 17.4 µM] | inactive | inactive | inactive | inactive | inactive | inactive | inactive | inactive | – | – | – | –
2 | C/C=C(\C)C(=O)OC1C(C)C2(O)C3C=C(C)C(=O)C3CC(CO)=CC2C2C(C)(C)C12OC(C)=O (stereo not drawn) | -31.4% | -25.8% | 4.78% | 2.42% | inactive | inactive [at 17.4 µM] | – | inactive | 0.112 µM (active) | inactive | inactive | inactive | inactive | – | inactive | – | – | –
3 | CCCCCOC(=O)Nc1nc(=O)n(C2O[C@H](C)[C@@H](O)[C@H]2O)cc1F (stereo partly drawn) | – | -11.1% | -6.73% | – | inactive | – | inactive | inactive | inactive | inactive | inactive | inactive | inactive | inactive | inactive | inactive | inactive | –
4 | C=C1CC23CC1CCC2C12OC(=O)C(C)(C(O)C(O)C1O)C2C3C(=O)O (stereo not drawn) | -6.36% | -2% | 2.72% | – | inactive | – | inactive | inactive | inactive | inactive | inactive | inactive | inactive | inactive | inactive | – | inactive | –
5 | Cc1ccccc1N1CCN(S(=O)(=O)C[C@]23CC[C@H](C[C@@H]2NC(=O)[C@@H](N)CCS(C)(=O)=O)C3(C)C)CC1 | 1.21% | 4.97% | 0.627% | 5.94% | inactive | inactive | inactive | inactive | inactive | inactive | inactive | inactive | inactive | inactive | – | – | – | –
6 | N#Cc1ccc(C2CCCc3cncn32)cc1 (stereo not drawn) | -28.9% | -80.6% | 3.15% | – | inactive | inactive [at 17.4 µM] | inactive | inactive | – | – | inactive | inactive | inactive | – | inactive | – | inactive | –
7 | O=S(=O)(O)c1ccc(Nc2ncnc3c2ncn3[C@@H]2O[C@H](CO)[C@@H](O)[C@H]2O)cc1 | – | -6.97% | -25.7% | – | inactive | inactive | inactive | inactive | inactive | inactive | inactive | inactive | inactive | inactive | – | inactive | inactive | –
8 | CC1=C2C(=O)C=C(CO[C@@H]3O[C@H](CO)[C@@H](O)[C@H](O)[C@H]3O)[C@@H]2[C@H]2OC(=O)[C@H](C)[C@@H]2CC1 | -4.79% | 3.74% | 4.93% | 0.664% | inactive | – | inactive | inactive | inactive | inactive | inactive | inactive | inactive | inactive | – | – | – | –
9 | CC1=CCC2C(C)(C)CCCC2(C)C1CC12OC1C(O)C(CO)=CC2O (stereo not drawn) | 3.52% | -6.22% | -4.23% | 9.42% | inactive | – | inactive | inactive | inactive | inactive | inactive | inactive | inactive | inactive | inactive | – | – | –
10 | Cc1ccc(C)c(NC(=O)CNS(=O)(=O)c2ccc3[nH]c(=O)oc3c2)c1 | – | -17.1% | -0.793% | 8.68% | inactive | – | inactive | – | inactive | inactive | inactive | inactive | inactive | inactive | inactive | inactive | – | –
11 | CCCN1CCC[C@@H](c2cccc(S(C)(=O)=O)c2)C1 | -1.62% | -20.6% | -5% | -6.47% | inactive | inactive | inactive | inactive | inactive | inactive | inactive | inactive | inactive | inactive | – | – | – | –
12 | C#CCCCn1cc(-c2cccc3c2N[C@@H](C)CC(=O)N3)cn1 | – | -6.8% | -14.3% | – | inactive | – | inactive | inactive | inactive | 28.2 µM (active) | inactive | inactive | inactive | inactive | inactive | – | inactive | 18.4 µM (active)
